# Source: PubChem
# TLR4-MyD88 BLA: inhibitors of human TLR4-MyD88 binding. HeLa CL3-4 TLR4/MyD88 BLA complementation, FRET ratio. AID 861. 200,000 compounds, 0.18% hits. O00206+Q99836. inhibition, % at 8.4 µM; in the data active = inhibition above about 25%
# HTR2A ag: agonists of mouse serotonin 5-HT2A receptor (HTR2A); P35363; AID 624169; 360,000 compounds, 0.66% hits; CHO-K1 mHTR2A beta-arrestin complementation, luminescence; percent of 30 µM serotonin response; activation, % at 7.6 µM;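 active = activation above a run cutoff, the mean activation of all tested compounds plus 3 SD, cut at about 14% in these data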
# NOD2-RIPK2 inh: NOD2-RIPK2 protein interaction inhibition | O43353 | CHO BLA complementation NOD2-RIPK2, CCF4 ratio | inhibition, % at 4.98 µM | 360,000 compounds, 0.38% hits | AID 624267; in the data active = inhibition above about 21%
# TLR9-MyD88 inh: inhibitors of human TLR9-MyD88 binding; Q9NR96+Q99836; inhibition, % at 4.98 µM; CHO BLA complementation TLR9-MyD88, CCF4 FRET ratio; 340,000 compounds, 0.21% hits;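 active = inhibition above the mean over all tested compounds plus 3 SD, cut at about 21% in these data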
# LANA-H2A inh: blocks KSHV LANA binding to histone H2A/H2B; cell-free LANA-H2A/H2B peptide, fluorescence polarization; Q9QR71; 320,000 compounds, 0.6% hits; inhibition, % (concentration not given with the values); in the data active = inhibition mostly above about 10%, no sharp cut-off; inactive = mostly below about 6.7%
# Target sequence (Q9QR71 whole entry, looked up): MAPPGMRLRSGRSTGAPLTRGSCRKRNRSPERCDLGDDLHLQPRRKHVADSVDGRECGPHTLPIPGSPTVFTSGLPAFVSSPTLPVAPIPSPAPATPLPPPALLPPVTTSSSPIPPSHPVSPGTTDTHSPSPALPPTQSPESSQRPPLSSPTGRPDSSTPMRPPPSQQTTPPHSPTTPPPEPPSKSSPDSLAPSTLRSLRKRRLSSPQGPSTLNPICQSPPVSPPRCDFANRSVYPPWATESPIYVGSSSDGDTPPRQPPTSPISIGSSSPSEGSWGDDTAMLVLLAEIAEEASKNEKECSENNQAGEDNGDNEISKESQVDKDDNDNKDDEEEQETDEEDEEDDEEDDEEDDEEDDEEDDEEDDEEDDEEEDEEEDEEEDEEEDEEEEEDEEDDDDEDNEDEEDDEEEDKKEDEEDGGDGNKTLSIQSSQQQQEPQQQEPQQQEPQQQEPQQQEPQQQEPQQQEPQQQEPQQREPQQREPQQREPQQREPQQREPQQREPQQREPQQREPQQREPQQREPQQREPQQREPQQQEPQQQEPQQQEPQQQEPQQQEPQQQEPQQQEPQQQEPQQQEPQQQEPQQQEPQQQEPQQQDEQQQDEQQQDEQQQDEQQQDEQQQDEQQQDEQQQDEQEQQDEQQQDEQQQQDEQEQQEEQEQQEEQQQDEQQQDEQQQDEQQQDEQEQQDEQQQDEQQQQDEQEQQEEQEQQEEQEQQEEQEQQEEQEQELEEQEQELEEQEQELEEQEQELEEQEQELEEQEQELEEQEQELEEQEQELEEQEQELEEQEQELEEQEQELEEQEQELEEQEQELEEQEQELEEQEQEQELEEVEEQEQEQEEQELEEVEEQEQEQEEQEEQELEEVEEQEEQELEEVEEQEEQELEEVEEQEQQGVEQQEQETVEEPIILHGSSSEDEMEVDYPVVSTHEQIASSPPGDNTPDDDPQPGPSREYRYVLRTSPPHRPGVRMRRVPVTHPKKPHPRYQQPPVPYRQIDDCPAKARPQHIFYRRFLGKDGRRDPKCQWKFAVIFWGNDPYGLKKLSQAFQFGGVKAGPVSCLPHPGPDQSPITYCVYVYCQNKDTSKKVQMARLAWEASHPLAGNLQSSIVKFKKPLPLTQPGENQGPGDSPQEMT
# Rtt109 Vps75: blocks Candida albicans Rtt109/Vps75 acetyltransferase activity | Q5AAJ8 | purified Rtt109/Vps75, ThioGlo CoA-SH fluorescence, 4 h | inhibition, % at 34.9 µM | 330,000 compounds, 0.16% hits | AID 540336;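 active = inhibition of at least 50% in every replicate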
# Numbers stand for hits; – = inactive; · = no result shown; + = active, no number; ! = not confirmed by another sample. Hits are enriched below; roughly 1.8% of the tested compounds scored in any of these assays.
SMILES,TLR4-MyD88 BLA,HTR2A ag,NOD2-RIPK2 inh,TLR9-MyD88 inh,LANA-H2A inh,Rtt109 Vps75
COc1ccc(Cl)cc1NC(=O)c1ocnc1C,–,–,–,–,18,–
CC(=O)Nc1cccc(C)c1,·,–,–,–,–,–
CCN(CC)C1=C(Cl)C(=O)C(Cl)C12OCCO2 (stereo unspecified),·,–,–,·,12,–
CC(C)C(=O)C1=Cc2cc([N+](=O)[O-])ccc2OC1N1CCOCC1 (stereo unspecified),·,–,–,–,–,–
CC(Oc1cccc(Cl)c1)c1ccnc2nc(/N=C/N(C)C)nn12 (stereo unspecified),–,–,–,–,112,–
CC(C(=O)Nc1ncn[nH]1)N1C(=O)c2ccccc2C1=O (stereo unspecified),–,–,–,–,17,–
CC1(C2CC2)NC(=O)N(CC(=O)Nc2ccc(C(F)(F)F)cc2)C1=O (stereo unspecified),·,–,–,–,12,–
CC(C)c1nnc(NC(=O)CCS(=O)(=O)Cc2ccccc2)s1,·,–,–,–,–,–
CCN(CCn1cccn1)C(=O)c1cc(COc2cc(C)ccc2C)on1,·,–,–,–,37,–
Cc1ccccc1NC(=O)COC(=O)C1CC2CCCC(C1)C2=O (stereo unspecified),·,–,–,–,–,–
Cc1ccc(-n2nnnc2SCC(=O)c2c(N)n(C3CC3)c(=O)[nH]c2=O)cc1,·,–,–,–,17.0,–
CCOC(=O)N1CCN(S(=O)(=O)N2CCCC(C(=O)NCCCN3CC(C)CC(C)C3)C2)CC1 (stereo unspecified),·,–,–,–,–,–
CC(C)C(=O)N1CCC1(C)C(=O)Nc1ccc(-n2cncn2)cc1 (stereo unspecified),·,–,–,·,·,·
COc1ccc(-c2sc3ccccc3c2-c2ccc(O)cc2)cc1,·,–,–,–,–,–
COc1cccc(CCNC(=O)CC2C(=O)NCCN2CC(C)(C)C)c1 (stereo unspecified),–,–,–,–,17.3,–
CCCc1ccc(OCC(O)CN2CCN(c3ccccc3)CC2)cc1 (stereo unspecified),–,–,–,–,–,–
Cc1csc(NC(=O)CSc2nnc(-c3ccco3)n2C)n1,–,–,–,–,–,–
CN1/C(=C\C(=O)c2cccnc2)C(C)(C)c2ccccc21,–,–,–,–,–,–
N/C(=N/OS(=O)(=O)c1ccc([N+](=O)[O-])cc1)c1ccncc1,–,–,–,–,37,–
CC(=O)Nc1cccc(NC(=O)CSc2n[nH]c(-c3ccccc3)n2)c1,·,–,–,–,20,–
O=C1Nc2cc(C(=O)NCCCN3CCCC3)ccc2S/C1=C/c1ccccc1F,·,–,–,–,–,–
O=[N+]([O-])c1ccc(-c2cnc(SCc3ccccc3Cl)[nH]2)cc1,25,–,–,–,–,–
COc1ccccc1C1C(C(=O)c2sc(C)nc2C)=C(O)C(=O)N1CCN1CCOCC1 (stereo unspecified),–,–,–,–,17,–
COc1ccc(Cl)cc1C(=O)OCC(=O)NCCNC(=O)COC(=O)c1cc(Cl)ccc1OC,·,–,–,–,–,–
CCC(C)NCCOCCOc1ccc(Cl)c2ccccc12 (stereo unspecified),–,–,–,–,12,–
SMILES,TLR4-MyD88 BLA,HTR2A ag,NOD2-RIPK2 inh,TLR9-MyD88 inh,LANA-H2A inh,Rtt109 Vps75
Cc1ccc2c(-c3csc(N)n3)c[nH]c2c1,·,·,·,·,–,·
COc1ccc(/C=C/c2nc3ccccc3c(=O)o2)cc1,·,–,–,–,–,–
COc1ccc(CC(=O)Nc2ccc(F)c(F)c2F)cc1S(=O)(=O)N1CCOCC1,·,–,–,–,140,–
CCCC1=Nc2cc(C(=O)NCCN3CCOCC3)ccc2Sc2ccc(C)cc21,·,–,–,–,–,–
CCN(C[C@H]1N[C@@](CC)(C(=O)OC)[C@H]2C(=O)N(Cc3ccccc3)C(=O)[C@@H]12)S(=O)(=O)c1ccc(C)cc1,·,–,–,–,+,–
Cc1cc(NC(=O)CSc2n[nH]c(N)n2)no1,–,–,–,–,+,–
CC(=O)Nc1cnc(/C=C\CCCO)cn1,·,–,–,·,·,·
CSc1ccc(CNC(=O)C2(C)CCN2C(C)C)cc1 (stereo unspecified),·,–,–,·,·,·
CCN(CC)C(=O)c1sc2[nH]c(=S)n(-c3ccccc3)c(=O)c2c1C,–,–,–,–,–,–
CC(C(=O)NCc1ccc(Cl)cc1)n1cccc1C(=O)c1ccccc1 (stereo unspecified),·,–,–,–,19,–
C/C(=N\Nc1ccc([N+](=O)[O-])cc1)c1ccc(N)cc1,–,–,–,–,–,–
C[C@]12CC[C@@H]3c4cc(O)c(O)cc4CC[C@H]3[C@@H]1CC[C@@H]2O,·,–,–,–,29,123
COc1ccc2[nH]c(=O)c(CN(Cc3nnnn3Cc3ccccc3)CC3CCCO3)cc2c1 (stereo unspecified),–,–,–,–,–,53.0
OC[C@@H]1CN(Cc2ccccc2)C[C@H](n2cnc3c(NC4CCCC4)ncnc32)O1,·,–,–,·,·,·
CCOc1ccccc1CN1CCNC(=O)C1CC(=O)N(C)CCc1ccccn1 (stereo unspecified),·,–,–,–,–,–
Cn1cc(/C=N\NC(=O)c2cccs2)c2ccccc21,–,–,–,–,17,–
CC(NCC(O)COC1CCC(C(C)(C)C)CC1)c1ccccc1 (stereo unspecified),–,–,–,–,–,60.0
COc1cc(CNCc2ccc(OC)c(OC)c2OC)cc(OC)c1,–,–,–,–,36.8,–
CC1(C(=O)Nc2ccc(Cl)c(Cl)c2)CCN1Cc1ccccc1OC(F)F (stereo unspecified),·,–,–,·,·,·
CCNC(=O)C(=O)Nc1cc2c3c(c1)CCC(=O)N3CCC2,·,–,–,–,–,–
O=S(=O)(NC1=NCCCCC1)c1ccc(F)cc1,·,–,–,–,–,–
COc1cc(/C=C2\SC(=Nc3cccnc3)NC2=O)cc(OC)c1OC,·,–,–,·,27,·
COc1ccccc1C(=O)Nc1ccc(OCC(=O)N2CC(C)CC(C)C2)cc1 (stereo unspecified),·,–,–,–,–,53
